Reference: publication PMC4336329 (PLoS ONE, 2015)
Out of some 310,000 compounds screened, about 2,200 (0.71%) showed an effect of 50% or more. The effect is printed as a negative number. The full list was thinned out, with strong results kept by preference.

Target: human ether-à-go-go-related gene (hERG) potassium channel (human, UniProt Q12809)
Assay: primary screen, population patch clamp on CHO cells stably expressing hERG; higher = less effect of the substance
Description: Briefly, Chinese hamster ovary (CHO) cells stably expressing the hERG channel were dislodged from tissue culture flasks and dispensed into PPC plates. […] During the recording, background leak currents were estimated by a 100 ms step to -80 mV from an initial holding potential of -70 mV and subtracted from the subsequent current measurement. The campaign was conducted in two phases using slight differences in recording protocol. In the first phase, the initial voltage pulse used a 100 ms step to -30 mV from a holding potential of -70 mV, a 2 s conditioning step to +25 mV, and a 2 s test step to -30 mV. During the second phase of the screen, the potential during the conditioning step was raised to +45 mV. In both phases of the campaign, a secondary voltage pulse was applied using the same parameters as the second phase initial pulse. The initial and secondary pulses were applied in the absence of compound, and upon application of 1 μM and 10 μM test concentrations. Small molecule effects on hERG current density were quantified by […].

Chain of human ether-à-go-go-related gene (hERG) potassium channel (Q12809 whole entry, looked up): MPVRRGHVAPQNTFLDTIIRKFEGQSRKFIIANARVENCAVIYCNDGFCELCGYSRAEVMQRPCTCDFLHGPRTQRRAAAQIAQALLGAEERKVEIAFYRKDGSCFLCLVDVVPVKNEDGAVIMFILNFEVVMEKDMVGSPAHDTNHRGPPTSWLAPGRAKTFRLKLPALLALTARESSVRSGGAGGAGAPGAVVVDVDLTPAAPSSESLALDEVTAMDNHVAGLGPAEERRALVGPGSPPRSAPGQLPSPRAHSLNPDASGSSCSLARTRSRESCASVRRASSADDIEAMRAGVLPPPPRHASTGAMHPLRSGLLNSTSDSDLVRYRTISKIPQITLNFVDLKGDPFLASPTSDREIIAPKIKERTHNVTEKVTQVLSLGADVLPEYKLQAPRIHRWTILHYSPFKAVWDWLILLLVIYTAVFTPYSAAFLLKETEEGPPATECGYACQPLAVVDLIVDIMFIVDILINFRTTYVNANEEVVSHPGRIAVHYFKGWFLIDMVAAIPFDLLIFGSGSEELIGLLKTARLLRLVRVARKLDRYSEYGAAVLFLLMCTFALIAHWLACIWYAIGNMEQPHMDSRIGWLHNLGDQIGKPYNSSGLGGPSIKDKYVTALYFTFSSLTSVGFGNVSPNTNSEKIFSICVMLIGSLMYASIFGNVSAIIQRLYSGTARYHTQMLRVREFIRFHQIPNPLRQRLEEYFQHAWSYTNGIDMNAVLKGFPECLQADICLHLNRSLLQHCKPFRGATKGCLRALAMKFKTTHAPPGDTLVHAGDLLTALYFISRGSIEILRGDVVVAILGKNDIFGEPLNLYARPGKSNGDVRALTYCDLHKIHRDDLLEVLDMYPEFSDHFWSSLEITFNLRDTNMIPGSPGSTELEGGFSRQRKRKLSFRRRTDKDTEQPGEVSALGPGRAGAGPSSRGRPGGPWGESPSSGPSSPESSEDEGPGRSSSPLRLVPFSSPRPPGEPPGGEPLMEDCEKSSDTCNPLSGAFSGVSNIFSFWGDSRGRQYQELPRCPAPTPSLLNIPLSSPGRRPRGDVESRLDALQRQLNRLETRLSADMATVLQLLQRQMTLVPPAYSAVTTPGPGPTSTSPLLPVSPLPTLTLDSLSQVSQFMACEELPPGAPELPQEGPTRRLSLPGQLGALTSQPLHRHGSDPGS

SMILES	hERG current change (%, negative = inhibition) at 1uM [%]
Cc1cc2nc(C3CCN(Cc4nnnn4Cc4cccs4)CC3)[nH]c2cc1C	-72.4
O=C(NC1CCCCC1)NC1CCN(S(=O)(=O)c2ccc3c(c2)OCCO3)CC1	9.08
COC(=O)c1sc(S(=O)(=O)NC(C)C(=O)O)c(C(=O)OC)c1C (stereo not shown)	-4.83
Clc1ccc(C[n+]2c(-c3ccccc3)cc(-c3ccccc3)cc2-c2ccccc2)cc1.[O-][Cl+3]([O-])([O-])[O-]	-25.5
COc1ccc(N(C(=O)c2cnsn2)C(C(=O)NC2CCCCC2)c2ccncc2)cc1 (stereo not shown)	7.11
CCCOc1ccc(N2CC(C(=O)Nc3ccccc3C(=O)NCc3ccco3)CC2=O)cc1 (stereo not shown)	-29.5
O=C(Oc1ccccc1O)c1cccc2ccccc12	6.76
CN1CCN(c2ccc(NC(=O)c3cc4ccccc4o3)cc2)CC1	-14.8
COc1cc2ccccc2cc1C(=O)N(CCN(C)C)c1nc2c(OC)ccc(OC)c2s1.Cl	14
Nc1ccccc1C(=O)NCc1ccccc1	1.59
CCOC(=O)Cc1nnc(-c2ccccc2)o1	5.78
O=C1N[C@@H](Cc2cn(S(=O)(=O)c3c(F)c(F)c(F)c(F)c3F)c3ccccc23)C(=O)N[C@H]1Cc1ccccc1	10.7
c1ccc(CCCCN2C(Nc3ccccc3)=NC[C@@H]2Cc2ccccc2)cc1	-39.7
Cn1c(CCN2CCCCC2)nc2cc([N+](=O)[O-])ccc21	-54.8
CCn1cc([N+](=O)[O-])c(C(=O)N2N=C(c3ccc(O)c(OC)c3)CC2c2ccccc2O)n1 (stereo not shown)	18.1
COc1nnc(-c2ccc(C)c(S(N)(=O)=O)c2)c2ccccc12	3.63
CCOC(=O)C1(CC2CCCCO2)CCN(Cc2cn[nH]c2-c2cccc(F)c2)CC1 (stereo not shown)	-27.2
CCN1/C(=C(\O)c2ccccc2)C(=O)c2ccccc2S1(=O)=O	13.6
O=C(Nc1ccc(C(F)(F)F)cc1)c1csc(-c2ccncc2)n1	-2.94
CN(C)CCCN(C(=O)c1cccs1)c1nc(-c2ccccc2)cs1	-50.7
CCn1nc(NC(=O)COC)c2cc3cc(C)ccc3nc21	9.09
O=P1(O)C=C(c2ccccc2)OC(c2ccccc2)=C1	14.1

SMILES	hERG current change (%, negative = inhibition) at 1uM [%]
CS(=O)(=O)N1CCN(C(=O)c2ccc(-c3ccccc3)cc2)CC1	9.18
Cc1cccn2c(=O)c3cc(C(=O)NC4CCCCCC4)sc3nc12	15.1
Cc1ccc(C(=O)NCCNS(=O)(=O)c2ccccc2)cc1	-1.17
CN(C)CCCN=Cc1c(-c2ccccc2)[nH]n(-c2nc3ccccc3s2)c1=O	-58.1
Cc1ccccc1OCC(O)CN1CCC(C)CC1.Cl (stereo not shown)	-6.73
CC(/C=N/NC(=O)c1cc(-c2ccncc2)nc2ccccc12)=C\c1ccco1	0.477
c1ccc(CN2CCN(Cc3c[nH]c4ccccc34)CC2)cc1	15.3
CCOc1ccccc1NC(=O)c1ccc(OCC)c([N+](=O)[O-])c1	1.13
O=C(c1ccc(-c2ccc([N+](=O)[O-])cc2)o1)N1CCCCC1	-10.5
Cc1ccc2nc(N3CCN(C(=O)c4cccs4)CC3)c(C#N)cc2c1	-51.3
COc1ccc2[nH]c(C(=O)O)c(CCNC(=O)/C=C/c3ccc(O)c(OC)c3)c2c1	13.1
O=C(CSc1nnc(COc2ccccc2)o1)NC1CC2CCC1C2 (stereo not shown)	14.8
Cc1ccc(Cn2c(=N)c(C(=O)NC3CCCC3)cc3c(=O)n4ccccc4nc32)cc1	-73.4
C/C(=N\Nc1cccc2cccnc12)c1ccc[nH]1	6.24
CCOC(=O)C1(Cc2ccccc2)CCN(Cc2cn[nH]c2-c2ccccc2)CC1	1.58
CC(=O)c1ccc(Nc2c3c(c(C#N)c4nc5ccccc5n24)CCC3)cc1	-67
Cc1ccc2[nH]c(=O)c(CN(CCCN(C)C)C(=O)Nc3cccc(Cl)c3)cc2c1	-26.3
CSc1cccc(CN2CCC(CO)(Cc3cccc(C(F)(F)F)c3)CC2)c1	-35.9
Nc1cccc(Cl)c1N1CCOCC1	9
O=C(Nc1ccnn1C1CCN(C2CCOCC2)CC1)c1cccc(F)c1	1.92
O=c1cc2oc3cc(O)c(O)cc3c(-c3ccccc3[N+](=O)[O-])c-2cc1O	8.61
OCC1(Cc2ccc(F)cc2F)CCCN(CCCc2ccccc2)C1 (stereo not shown)	-56.1

SMILES	hERG current change (%, negative = inhibition) at 1uM [%]
COc1ccccc1C(=O)Nc1ccnn1C1CCN(Cc2ncc[nH]2)CC1	6
Cn1c2ccccc2c2c(C(=O)NCc3ccco3)cn(C3CCCCC3)c(=O)c21	7.44
Br.Nc1nc(-c2ccc(Br)cc2)cs1	-2.25
OC(COc1ccccc1)Cn1c2ccccc2c2ccccc21 (stereo not shown)	8.25
COc1ccc(CN2CCN(Cc3ccc(C(F)(F)F)cc3)CC2)cc1.O=C(O)C(=O)O	-24.5
CC(=O)c1ccc(C(=O)NC2CC(C)(C)Cc3c2cnn3-c2ccccc2)cc1 (stereo not shown)	5.88
COc1ccc(/C=N/N2CCN(C3c4ccccc4-c4ccccc43)CC2)cc1OC	12.9
Cc1ccc(Cn2c(C3CCCN3c3nc(C)cs3)nc3cc(C(F)(F)F)ccc32)cc1 (stereo not shown)	8.04
Nc1[nH]c(N=NC(=O)c2ccccc2)c2ccccc12	10.1
CCN(CC(=O)NCc1ccc(Cl)cc1)C(=O)CCc1ccccc1	-19.8
O=C(CCCc1ccccc1)Nc1ccnn1C1CCN(Cc2ccccc2)CC1	-18.8
CC(C)CCNC(=O)c1cc(-c2cccs2)nc2ccccc12	2.51
O=[N+]([O-])c1cccc2c(N3CCCC3)ccnc12	-84.4
Nc1nc(CN2CCN(c3ccccn3)CC2)nc(Nc2ccc(F)cc2)n1	-49
COC(=O)C(CCCCNC(=O)c1ccc([N+](=O)[O-])cc1)NC(=O)c1ccc([N+](=O)[O-])cc1 (stereo not shown)	-84.2
O=C(N/C(=C\c1cccc([N+](=O)[O-])c1)C(=O)N1CCOCC1)c1ccc([N+](=O)[O-])cc1	-2.31
COc1ccc(C2c3c(ccc4ccccc34)Oc3ncn4nc(Cc5ccc(OC)c(OC)c5)nc4c32)cc1 (stereo not shown)	2.05
COc1cc(OC)cc(C(=O)NCCCn2ccnc2)c1	18.8
O=C(CSc1cn(Cc2ccccc2)c2ccccc12)N1CCOCC1	-4.92
C=CCNC(=O)CSc1nnc(C(CC)N(C)C)n1C1CCCCC1 (stereo not shown)	8.12
COc1ccc(OCC(O)Cn2c(=N)n(CCN3CCCCC3)c3ccccc32)cc1.Cl (stereo not shown)	-51.2
Cc1cc(C)c2nc(C(F)(F)F)nc(NCCCN3CCOCC3)c2c1	9.96

SMILES	hERG current change (%, negative = inhibition) at 1uM [%]
Nc1nc(CN2CCC(Cc3ccccc3)CC2)nc(Nc2ccccc2)n1	-87.4
COCCn1c(C)cc(C(=O)CSc2nncn2-c2ccccc2)c1C	8.85
CCC(=O)c1ccccc1OCCN1CCN(Cc2ccccc2)CC1.O=C(O)C(=O)O	-21.9
Cl.OC(COc1ccc(F)cc1)CN1CCN(c2ccccc2F)CC1 (stereo not shown)	-49.5
CCOC(=O)c1ccc2c(c1)n(CC)c(/C=C/N(C)c1ccccc1)[n+]2CC.[I-]	-66.2
O=C1NC(=O)C(CCc2ccncc2)(CCc2ccncc2)C(=O)N1C1CCCCC1	-69.7
O=C(CN1CCN(C(=O)C2COc3ccccc3O2)CC1)Nc1ccccc1 (stereo not shown)	-22.5
CCN(CC)S(=O)(=O)c1ccc(N/N=C/c2cc(OC)c(OC)cc2OC)nc1	17.4
O=C(CN1CCN(S(=O)(=O)N2CCCCCC2)CC1)Nc1ccc(Br)cc1	-3.27
Cc1ccc(C(=O)c2coc3ccc(O)c(CN4CCN(C)CC4)c23)cc1	-25.5
Cc1ccc(S(=O)(=O)Nc2cccc(C(=O)NCC3(N4CCCCC4)CCCCC3)c2)cc1F	-76.4
CC1CCN(C(CNS(=O)(=O)c2ccccc2)c2ccccc2)CC1 (stereo not shown)	3.61
Cc1ccc(CN2C3CCCC2CC(NC(=O)c2ccc(F)cc2)C3)cc1 (stereo not shown)	-77
CCOC(=O)C1(CC2CC2)CCN(Cc2cn[nH]c2-c2cccc(F)c2)CC1	-57.6
CC(=O)Nc1ccc(Nc2c3c4c(cccc4n(C)c2=O)C(=O)c2ccccc2-3)cc1	10.6
Nc1nc(/C=C/c2cccnc2)nc(-c2ccccc2O)n1	10.4
Cc1cc(C)n2nc(-c3cnn(C)c3C(F)(F)F)cc2n1	1.96
O=C(NCCN1CCN(C(=O)c2cc3ccccc3oc2=O)CC1)c1cc2ccccc2oc1=O	-0.615
COc1ccc(OCC(=O)Nc2ccc3c(c2)nc(CCN2CCC(C)CC2)n3C)cc1	-46.3
